Assay outcomes: PubChem BioAssay, National Center for Advancing Translational Sciences (NCATS)
A selection: hits, their analogues and other compounds. The true share with any hit is near 21%.
Pf growth 96h = Primary qHTS for delayed death inhibitors of the malarial parasite plastid, 96 hour incubation | P. falciparum luciferase reporter growth, 96 h | 320,000 tested, 6.9% active | Potency, µM (doses to about 28.7 µM), usual class: inhibitors
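Compounds incubated with erythrocytes infected by luciferase-expressing P. falciparum (2% hematocrit, 0.05% parasitemia final) for 96 hours, 37 C in 5% CO2. Growth inhibition scored as decreased luciferase luminescence.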
Cycloheximide cs = Cycloheximide Counterscreen for Small Molecule Inhibitors of Shiga Toxin. cell reporter, cycloheximide protein synthesis inhibition counterscreen. max response, %. 300,000 tested, 12% active. AID 2314, 2010; in the data active = max response mostly above about 13%, no sharp cut-off; inactive = mostly below about 14%; note: read at 38.3 µM for the half of the compounds with a filed dose
Shiga toxin inh = A qHTS for Small Molecule Inhibitors of Shiga Toxin; Vero cells, Shiga toxin protein synthesis inhibition reporter; inhibition, % at 38.7 µM; 290,000 tested, 9.2% active; AID 2315, 2010; in the data active = inhibition mostly above about 28%, no sharp cut-off; inactive = mostly below about 43%
HCV inh = qHTS Assay for Inhibitors of Hepatitis C Virus (HCV) | Huh7.5.1 HCVcc-Cre infection, luciferase reporter, 44 h | Potency, µM (highest dose often 41.8 µM), usual class: inhibitors | 340,000 tested, 3.4% active | AID 651820, 2012
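1,000 cells/well; 4 h culture; + compound; + HCVcc-Cre (~0.5 moi); 44 h; luciferase substrate, RT 15 min; read 15 sec.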
AMA1-RON2 inh = qHTS for Inhibitors of AMA1-RON; Towards Development of Antimalarial Drug Lead: Primary Screen; 360,000 tested, 0.2% active; Potency, µM (top dose mostly 58.2 µM), hits mostly inhibitors; AlphaScreen AMA1-biotinylated RON2 peptide binding; AID 720542, 2013; note: nearly all actives have a fitted effect of over 45% in size
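AMA1 (3D7) with his tag at 25 nM final met compounds first, then biotinylated RON2 peptide at 25 nM; detection used donor plus acceptor beads, 10 µg/mL apiece, read by AlphaScreen after 30 min at room temperature.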
Pf growth 48h = Primary qHTS for delayed death inhibitors of the malarial parasite plastid, 48 hour incubation; P. falciparum luciferase growth in erythrocytes, 48 h; 310,000 tested, 5.9% active; AID 504832, 2011; Potency, µM (highest dose often 28.7 µM), usual class: inhibitors
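Parasite viability was followed by luminescence of a genomically integrated firefly luciferase. Cultures held 0.1% parasitemia at 2% hematocrit (final), incubated under 5% CO2 at 37 C.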
Hits are given with their value; i = inactive; ? = inconclusive; nt = no result given; + = active, no number; [ ] = dose if it differs, or a comment. Unless noted, calls come from the whole dose curve; as a rule, active = well fitted curve in the direction sought with a large enough effect; inconclusive = small, poorly fitted or top-dose-only effect, or another doubt; inactive = no such curve, though single readings can be large; an effect the other way counts as inactive or inconclusive.

SMILES	Pf growth 96h	Cycloheximide cs	Shiga toxin inh	HCV inh	AMA1-RON2 inh	Pf growth 48h
COC(=O)c1ccccc1NC(=O)CSc1nnc(-c2cccnc2)n1N	i	i	i	i	i	i
Cc1ccccc1CN(C)Cc1cc(=O)oc2c(C)c(C)ccc12	?	23	i	?	i	?
Cc1csc(NC(=O)c2cnc3ccccc3n2)n1	i	8.4	i	i	i	i
CCN(Cc1cccc(F)c1)C(=O)c1ccc2ccccc2n1	i	40	i	i	i	i
CC1(C)N([O-])C(c2cccs2)=C[N+]1=O	10.4µM	i	i	i	i	i
O=C(Nc1ccnn1C1CCN(Cc2ccc(CO)o2)CC1)c1cccc(F)c1	nt	nt	nt	nt	i	nt
Cc1ccsc1/C=C/c1n[nH]c(=O)c(C#N)c1C	i	i	i	i	i	i
CCOC(=O)Cc1csc(NC(=S)NC(=O)c2ccc(F)cc2)n1	?	i	i	i	i	?
O=C1[C@H]2[C@@H](c3ccc(F)cc3)N3C(=O)N(c4cccc(Cl)c4)C(=O)[C@@]3(Cc3ccccc3)[C@H]2C(=O)N1C1CCCCC1	11.7µM	nt	nt	i	i	2.62µM
CCOC(=O)c1ccc2c(c1)nc(-c1ccccn1)n2CC	i	61.3	106.5	?	i	i
CCOC(=O)COc1cc(Br)c(C2NC(=O)NC(C)=C2C(C)=O)cc1OCC (stereo not drawn)	9.3µM	i	i	nt	i	nt
Cc1ccc(S(=O)(=O)N/N=c2\sc3ccccc3n2C)cc1	i	i	i	i	i	i
COc1cccc(NC(=O)C2CCN(c3cnccn3)CC2)c1	i	i	i	i	i	i
Cc1nnc(SCC(=O)Nc2ccc([N+](=O)[O-])cc2)n1CC1CCCO1 (stereo not drawn)	i	i	i	i	i	i
CCN(CC)C(=O)Oc1ccc2c(=O)c(-c3ccccc3)coc2c1	nt	50	85	nt	i	i
COc1ccc(OCC(=O)OCC(=O)c2ccc(OC)c(F)c2)cc1	i	nt	nt	i	i	i
CCO[C@H]1OC(C(=O)N2CCN(Cc3ccc4c(c3)OCO4)CC2)=C[C@@H](C(C)(C)C)[C@@H]1CCCO	?	i	i	i	i	6.6µM
CCN1CCN(C(=O)c2cc3c(s2)-c2c(C)cccc2OC3)CC1	i	29	34	?	i	i
Cc1ccccc1C(=O)NNS(=O)(=O)c1cccc([N+](=O)[O-])c1	i	i	i	i	i	i
O=C(Nc1ccn(Cc2ccccc2F)n1)c1ccc(COc2cccc(Br)c2)cc1	?	54	71	?	i	nt
Cc1oc(C(C)(C)C)cc1C(N)=O	i	i	i	i	i	?
CC(=O)Nc1cccc(Cn2cccn2)c1	13µM	i	i	i	nt	i
C=CCOc1ccc(/C=N/NC(=O)c2cc3c(OC)cc(OC)cc3[nH]2)cc1	2.3µM	i	i	?	i	3.3µM
C/C(=N/NC(=O)c1cccc(C)c1)c1c(O)cc(C)oc1=O	i	31	61	i	i	i
C=CCn1c(SCC(=O)c2ccc(O)c(O)c2)nnc1-c1ccc(OC)cc1	?	nt	nt	?	i	2.6µM
SMILES	Pf growth 96h	Cycloheximide cs	Shiga toxin inh	HCV inh	AMA1-RON2 inh	Pf growth 48h
CCCCn1c(NCc2ccc(N(C)C)cc2)nc2ccccc21	i	i	i	?	?	?
Cc1ccc2nc(SCC(=O)OCc3ccccc3)nc(=O)n2c1	i	nt	nt	i	i	i
COc1ccccc1/C=C/C(=O)NCCc1ccccn1	i	55	88	i	i	i
CC(C)c1ccc(C(=O)NC(=S)NCc2cccnc2)cc1	i	16	+	i	i	i
Cc1ccsc1/C=N/Nc1ccc(C(=O)O)cc1	i	i	i	i	i	i
CN(C)S(=O)(=O)c1cccc(NC(=O)C2Cc3ccccc3CN2C(=O)c2ccco2)c1 (stereo not drawn)	?	21.1	69.0	i	i	?
CCOc1ccccc1N1CCN(C(=O)c2cc3ccccc3cc2OC)CC1	?	nt	nt	?	i	i
Cc1ccccc1CNS(=O)(=O)c1ccccc1[N+](=O)[O-]	0.66µM	i	i	i	i	i
Cc1sc2ncnc(SCC(=O)N3CCOCC3)c2c1C	i	nt	nt	i	i	i
O=C(COC(=O)CCNS(=O)(=O)c1ccc(Cl)cc1)Nc1ccccc1OC(F)F	i	nt	nt	i	i	i
CC1CN(C(=O)CCc2cc(C(C)(C)C)c(O)c(C(C)(C)C)c2)CC(C)O1 (stereo not drawn)	7.4µM	i	i	?	i	?
CCN(CC(=O)Nc1ccc(NC(C)=O)cc1)C(=O)c1ccccc1SCc1c(C)noc1C	i	nt	nt	i	i	?
CCOC(=O)Cc1csc(NC(=O)Nc2ccc(C)cc2)n1	i	26.6	50.4	i	i	i
O=C(c1cnn(-c2ccccc2)c1)c1cc(F)ccc1O	i	43	83	i	i	nt
CCc1nnc(SCC(=O)Nc2ccc3c(c2)OCO3)o1	i	i	i	i	i	i
CCC(C)(C)n1nnnc1C(c1cccs1)N1CC=C(c2ccc(F)cc2)CC1 (stereo not drawn)	?	i	i	?	i	7.4µM
Cc1onc(-c2ccccc2)c1C(=O)Nc1nc2c(s1)C(=O)CC(C)(C)C2	?	i	i	i	i	i
C=CCn1ccc(=O)nc1SC	nt	nt	nt	i	i	nt
O=C(c1ccc2nc(Cc3ccccc3F)oc2c1)N1CCCC1	i	41.3	87.3	i	i	i
CC(=O)Nc1c(C(=O)N2CCCCCC2)cnn1-c1ccccc1	i	i	i	i	i	nt
c1ccc2[nH]c(CN3CCOCC3)nc2c1	nt	i	i	i	i	i
Cc1cccc(C)c1NC(=O)C1(C)CSCC(=O)N1Cc1ccco1 (stereo not drawn)	nt	nt	nt	nt	i	nt
CCc1nnc(NC(=O)C2CCCN(c3nc(C)cc(C)n3)C2)s1 (stereo not drawn)	4.65µM	i	i	i	i	i
CCSc1nc2ccccc2[nH]1	i	i	i	i	i	i
Cc1ccc(-c2nn(CCC(N)=O)c(=O)c3ccccc23)cc1	?	i	i	i	i	i
